Experimental data taken from PubChem BioAssay.
Values joined by “and” are separate entries in the source; they are usually repeats but may differ in a detail not shown here. Equal values may be shown once. Active and inactive are the calls of the source. Rule as the data show it, unless noted: active = inhibition above about 80%; inactive = the rest.

What was measured:
[1] = liver-stage malaria parasite growth inhibition, primary screen, cell-based, HepG2, luciferase luminescence, HepG2 viability (AID 624349; in the data active = parasite load remaining mostly below about 12%, no sharp cut-off; inactive = mostly above about 10%;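 also: 100% = mean of DMSO negative control wells on the same plate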); settings: P. berghei liver stage in HepG2, luciferase luminescence, concentration not given here; parasite load remaining: stronger effect = lower value; viability: measured here: HepG2 viability without parasites
[2] = stimulators of nuclear beta-catenin in C2C12, primary screen, imaging, WNT3A-conditioned medium, mouse C2C12, NPC library (AID 1117326; in the data active = nuclear beta-catenin stimulation mostly above about 4.2%, no sharp cut-off; inactive = mostly below about 10%); settings: stronger effect = higher value
[3] = stimulators of insulin release from INS-1E, primary screen, cell-based, 5 mM glucose, NPC library (AID 1117329;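 active = compound raises insulin release from rat beta cells at 5 mM glucose, no numeric limit stated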); settings: rat INS-1E insulin secretion, at 10 µM, stronger effect = higher value
[4] = growth inhibition of GSK3B-pretreated HCT116 cells – cell-based, CellTiter-Glo, 0.2 to 20 µM (AID 1117336;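 active = compounds lowering colon cancer cell viability after pretreatment blocking the GSK3B kinase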); settings: HCT116 viability after GSK3B inhibitor, at 20 µM, stronger effect = higher value
[5] = inhibition of endothelial tube formation, primary screen, imaging, VEGF stimulated, CD31 staining, tube area, NPC library (AID 1117340;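 active = compound that reduces growth-factor-driven endothelial tube area in a mixed cell culture, no cutoff stated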); settings: VEGF-stimulated ADSC/ECFC co-culture, at 10 µM, stronger effect = higher value
[6] = glucagon-like peptide 1 release enhancers, primary assay, NCI-H716 cell line, NPC library (AID 1117341;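 active = compound raises GLP1 secretion from the human gut endocrine cells, with no numeric limit stated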); settings: NCI-H716 cells, at 10 µM, stronger effect = higher value
[7] = HCT116 colon cancer cell growth inhibition, primary screen, CellTiter-Glo luminescence, NPC library (AID 1117342;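 active = compounds that lower survival of HCT116 colon cancer cells in the luminescence readout, no numeric limit stated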); settings: at 20 µM (top of the series)
[8] = CellTiter-Glo luminescent readout of SW480 viability loss, NPC library primary (AID 1117343;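 active = compounds that lower viability of the colon cancer cells in the luminescence readout, with no numeric limit stated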); settings: CellTiter-Glo luminescence; at 20 µM (top of the series) unless noted
[9] = decreased DLD-1 cellular survival, CellTiter-Glo luminescent readout, NPC compound collection, primary HTS (AID 1117346;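 active = compounds that lower survival of DLD-1 colon cancer cells in the luminescence readout, no cutoff given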); settings: DLD-1 viability, CellTiter-Glo luminescence; at 20 µM (top of the series)
[10] = differential killing of epithelial or mesenchymal cells, primary screen, imaging, PC-3E GFP, TEM4-18 mCherry, co-culture (AID 1345086;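 active = compounds killing one labelled cell type while sparing the other, by normalised counts and ratio limits, not self-fluorescent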;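 as to all read-outs here: cells exposed to compound for 72 h before imaging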;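 as to red/green cell ratio (normalised): normalised mesenchymal count divided by normalised epithelial count so high means epithelial killing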); settings: imaging cell counts, at 1 µM; for red/green cell ratio (normalised): actives lie on both sides, counts scaled to control wells, 1 = unselective
[11] = sensitizers of A549 cells to miR-34 induction, primary screen, imaging, A549 dox-inducible miR-34, nuclei and caspase counts (AID 1347080;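 active = compounds whose cell count with miR-34 switched on is under 0.7 times the count with it off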); settings: A549 miR-34 inducible, Hoechst nuclei count, 48 h
[12] = biological target: NAD(+) hydrolase SARM1 (Homo sapiens) (UniProt Q6SZW1); assay: SARM1 TIR NADase inhibitors, cell lysate, NAD-Glo luminescence (AID 1508614;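 active = compound whose remaining NAD level is above about 45 nM, limit read from the data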;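 also: higher remaining NAD means stronger inhibition of SARM1 NADase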); settings: SAM-TIR HEK293T lysate NADase, at 1 µM, stronger effect = higher value
[13] = survival rescue of mitochondrial mutant cells in low glucose, primary screen, MELAS cybrids, Rieske KO mouse fibroblasts, CellTiter-Glo (AID 1508586;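 active = mean z-score across replicates of 1.96 or higher in either the MELAS or the Rieske mutant cell line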;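 also: z relative to plate mean and SD of compound and empty wells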)
[14] = LFS_MB_P medulloblastoma growth inhibition, cell-based, chromothripsis tumors, cisplatin or BGB combos (AID 1671449); settings: LFS_MB_P medulloblastoma cells;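 also: cells exposed for 96 hours; 0% = vehicle DMSO and 100% = killing by high DMSO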
[15] = HDN33 neuroblastoma growth inhibition, cell-based, chromothripsis tumors, cisplatin or BGB combos (AID 1671450); settings: HDN33 neuroblastoma cells, stronger effect = higher value;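 also: cells exposed to compound for four days; 0% = vehicle DMSO and 100% = cell killing by high DMSO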
[16] = ICB984 medulloblastoma cell growth inhibition, synergistic combos for chromothripsis tumors, cisplatin or BGB combos (AID 1671451; call rule not given here;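 also: cells exposed for 96 hours before readout; 0% = vehicle DMSO and 100% = killing by high DMSO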); settings: ICB984 medulloblastoma cells, drug combinations, stronger effect = higher value
[17] = HTB85 osteosarcoma cell growth inhibition, synergistic combos for chromothripsis tumors, BGB or cisplatin IC20 combos (AID 1671453); settings: HTB85 osteosarcoma cells, drug combinations, stronger effect = higher value;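 also: cells exposed for 96 hours before readout; 0% = vehicle DMSO and 100% = high DMSO killing control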
[18] = MDA-MB-436 breast carcinoma cell growth inhibition, synergistic combos for chromothripsis tumors, BGB or cisplatin combos (AID 1671458; call rule not given here;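 also: cells exposed for 96 hours; 0% = vehicle DMSO and 100% = killing by high DMSO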); settings: MDA-MB-436 breast carcinoma growth inhibition, drug combinations, stronger effect = higher value
[19] = measured here: epithelial PC-3E GFP cell survival
[20] = measured here: mesenchymal TEM4-18 mCherry cell survival
[21] = stronger effect = lower value, cell number ratio, induced over uninduced
[22] = measured here: relative caspase fold change +Dox/-Dox
[23] = measured here: total cells with miR-34 induction, stronger effect = lower value
[24] = measured here: total cells without miR-34 induction

NAD(+) hydrolase SARM1 (Homo sapiens), sequence (Q6SZW1 whole entry, looked up): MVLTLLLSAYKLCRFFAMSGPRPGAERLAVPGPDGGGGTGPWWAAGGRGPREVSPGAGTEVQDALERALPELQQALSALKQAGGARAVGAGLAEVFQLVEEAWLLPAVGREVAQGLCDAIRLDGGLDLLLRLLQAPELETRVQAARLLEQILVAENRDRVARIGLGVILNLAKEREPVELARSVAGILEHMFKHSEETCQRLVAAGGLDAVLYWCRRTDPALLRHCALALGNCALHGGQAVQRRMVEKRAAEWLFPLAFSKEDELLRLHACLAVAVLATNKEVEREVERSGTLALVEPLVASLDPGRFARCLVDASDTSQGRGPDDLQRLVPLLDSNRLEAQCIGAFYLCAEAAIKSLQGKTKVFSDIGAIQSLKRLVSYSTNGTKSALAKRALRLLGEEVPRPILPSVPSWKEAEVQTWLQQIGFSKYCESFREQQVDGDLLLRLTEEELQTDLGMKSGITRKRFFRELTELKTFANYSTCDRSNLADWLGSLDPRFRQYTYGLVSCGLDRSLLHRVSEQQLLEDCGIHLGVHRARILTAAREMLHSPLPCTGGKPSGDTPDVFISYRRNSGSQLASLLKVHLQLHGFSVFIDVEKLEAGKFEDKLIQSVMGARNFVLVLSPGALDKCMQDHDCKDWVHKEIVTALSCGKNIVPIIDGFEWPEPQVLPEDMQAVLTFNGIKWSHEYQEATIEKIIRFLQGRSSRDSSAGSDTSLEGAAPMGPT

CCCCCCCCCCCCCCCCCCCCCCO
parasite load remaining [1]: 85.5% (inactive)
viability [1]: 109%
nuclear beta-catenin stimulation ([2]; at 10 µM): 3.4% (inactive)
nuclear beta-catenin stimulation ([2]; stimulation, at 2 µM): 2.9%
insulin secretion stimulation [3]: -2.5% (inactive)
viability decrease [4]: -7.2% (inactive)
tube area decrease [5]: -8.1% (inactive)
GLP1 secretion stimulation [6]: 1.1% (inactive)
inhibition of viability [7]: -36.7% (inactive)
viability decrease (inhibition) [8]: 16.6% (inactive)
viability decrease (inhibition) [9]: 7.8% (inactive)
red/green cell ratio (normalised) [10]: 1.1 (inactive)
normalised cell number [10, 19]: 0.99
normalised cell number [10, 20]: 1.09
fold change [11, 21]: 0.841 (inactive)
fold change [11, 22]: 5.17
cell count [11, 23]: 10500
cell count [11, 24]: 12500
remaining NAD [12]: 10 nM (inactive)

CN1CCN(c2c(F)cc3c(=O)c(C(=O)O)cn(CCF)c3c2F)CC1
parasite load remaining [1]: 13% (inactive)
viability [1]: 62.5%
nuclear beta-catenin stimulation ([2]; at 10 µM): 0.3% (inactive)
nuclear beta-catenin stimulation ([2]; stimulation, at 2 µM): 0.9%
insulin secretion stimulation [3]: -1% (inactive)
viability decrease [4]: -13.8% (inactive)
tube area decrease [5]: 12.8% (inactive)
GLP1 secretion stimulation [6]: 7.1% (inactive)
inhibition of viability [7]: 4.1% (inactive)
viability decrease (inhibition) [8]: 4.9% (inactive)
viability decrease (inhibition) [9]: -10.7% (inactive)
red/green cell ratio (normalised) [10]: 1.08 (inactive)
normalised cell number [10, 19]: 1.16
normalised cell number [10, 20]: 1.24
fold change [11, 21]: 0.864 (inactive)
fold change [11, 22]: 1.53
cell count [11, 23]: 9860
cell count [11, 24]: 11400
z-score ([13]; MELAS cybrid survival, CellTiter-Glo 48 h, stronger effect = higher value): -0.514 (inactive) and -0.443 (inactive)
z-score ([13]; Rieske KO mouse fibroblast survival, CellTiter-Glo 72 h): -0.857 and -0.453
inhibition ([14]; at 0.5 µM, stronger effect = higher value): 2.95% (inactive)
inhibition ([14]; measured here: combination with BGB IC20, at 0.005 µM): 20.9%
inhibition ([14]; measured here: combination with BGB IC40, at 0.005 µM): 16.6%
inhibition ([14]; measured here: combination with BGB IC40, at 0.05 µM): 22.7%
inhibition ([14]; measured here: combination with cisplatin, at 0.5 µM, stronger effect = higher value): -9.55%
inhibition ([14]; measured here: combination with cisplatin, at 5 µM, stronger effect = higher value): 1.02%
inhibition ([15]; BGB combo, at 5 µM): 17.4%
inhibition ([15]; at 0.5 µM): 15.1% (inactive)
inhibition ([15]; cisplatin combo, at 5 µM): 34.1%
inhibition ([15]; measured here: with BGB IC20 combination, at 0.5 µM): 12.4%
inhibition ([15]; measured here: with cisplatin IC20 combination, at 0.5 µM): 22.9%
inhibition ([15]; single agent, at 5 µM): 6.61%
inhibition ([16]; BGB IC20 combo, at 0.005 µM): 3.45%
inhibition ([16]; BGB IC40 combo, at 0.005 µM): 12%
inhibition ([16]; BGB IC40 combo, at 0.05 µM): 3.66%
inhibition ([16]; at 0.5 µM): -15.4% (inactive)
inhibition ([16]; cisplatin combo, at 0.05 µM): 0.969%
inhibition ([16]; cisplatin combo, at 0.5 µM): -17.2%
inhibition ([16]; cisplatin combo, at 5 µM): -29.4%
inhibition ([16]; measured here: 5 uM single agent, at 5 µM): -20.3%
inhibition ([17]; at 0.5 µM): 2.85% (inactive)
inhibition ([17]; measured here: with BGB IC20, at 0.5 µM): 3.83%
inhibition ([17]; measured here: with BGB IC20, at 5 µM): 4.56%
inhibition ([17]; measured here: with cisplatin IC20, at 0.5 µM): -12%
inhibition ([17]; measured here: with cisplatin IC20, at 5 µM): -2.52%
inhibition ([17]; single agent, at 5 µM): 7.25%
inhibition ([18]; at 0.5 µM): 2.48% (inactive)
inhibition ([18]; measured here: BGB combination, at 0.5 µM): 6.04%
inhibition ([18]; measured here: BGB combination, at 5 µM): -1.46%
inhibition ([18]; measured here: cisplatin combination, at 0.5 µM): -0.921%
inhibition ([18]; measured here: cisplatin combination, at 5 µM): -0.504%
